In PubChem BioAssay (NCI):
About 83,000 compounds went through this panel and 20% of them were active in at least one assay; those are over-represented in the sample as a whole.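 Cell lines were cultured in 96-well plates, exposed to a single compound concentration, and assessed for percent growth 48 hours later.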 The source made the active and inactive calls. How the source made its calls: active means growth percent below 10; inactive means the rest.

What was measured:
Assay in all cases: NCI-60 one-dose screen, 48 h (100 = growth as untreated, 0 = no growth, -100 = all killed)
Conditions in all cases: 10 µM unless noted
SR leukemia = system: SR leukemia
RPMI-8226 leukemia = system: RPMI-8226 leukemia
OVCAR-8 ovarian = system: OVCAR-8 ovarian
OVCAR-5 ovarian = system: OVCAR-5 ovarian
OVCAR-4 ovarian = system: OVCAR-4 ovarian
SK-OV-3 ovarian = system: SK-OV-3 ovarian
IGROV1 ovarian = system: IGROV1 ovarian
OVCAR-3 ovarian = system: OVCAR-3 ovarian
HS 578T breast = system: HS 578T breast
NCI/ADR-RES ovarian = system: NCI/ADR-RES ovarian

Measured: growth

C[C@]12C=CC(=O)C=C1CCC1C2[C@@H](O)C[C@@]2(C)C1CC[C@]2(O)C(=O)COC(=O)CCC(=O)O (stereo not given in full)
inactive: SR leukemia 98% | RPMI-8226 leukemia 64.3% | OVCAR-8 ovarian 91.3% | OVCAR-5 ovarian 89.9% | OVCAR-4 ovarian 98.4% | SK-OV-3 ovarian 80.2% | IGROV1 ovarian 102% | OVCAR-3 ovarian 119% | HS 578T breast 119% | NCI/ADR-RES ovarian 92.1%

O=C1/C(=C\c2cn(-c3ccccc3)nc2-c2ccc(-c3cccs3)cc2)CCc2ccccc21
inactive: SR leukemia 15.9% | RPMI-8226 leukemia 52.2% | OVCAR-8 ovarian 82.5% | OVCAR-5 ovarian 94.9% | OVCAR-4 ovarian 75.1% | SK-OV-3 ovarian 86.7% | IGROV1 ovarian 56.5% | OVCAR-3 ovarian 47.3% | HS 578T breast 81.8% | NCI/ADR-RES ovarian 35.5%

O=[N+]([O-])c1ccc(N/N=C(/C(=N/Nc2ccc([N+](=O)[O-])cc2)c2ccccc2)c2ccccc2)cc1
inactive: SR leukemia 65.8% | RPMI-8226 leukemia 101% | OVCAR-8 ovarian 60.4% | OVCAR-5 ovarian 82.5% | OVCAR-4 ovarian 116% | SK-OV-3 ovarian 85.6% | IGROV1 ovarian 76.4% | OVCAR-3 ovarian 120% | HS 578T breast 101% | NCI/ADR-RES ovarian 63.7%

C#CCOc1ccc2ncnc(Nc3cccc(NC(=O)C=C)c3)c2c1
inactive: SR leukemia 17.1% | RPMI-8226 leukemia 80.2% | OVCAR-8 ovarian 45.8% | OVCAR-5 ovarian 89.6% | OVCAR-4 ovarian 76% | SK-OV-3 ovarian 60.6% | IGROV1 ovarian 33.8% | OVCAR-3 ovarian 60.6% | HS 578T breast 67.3% | NCI/ADR-RES ovarian 80.2%

CC(=O)n1nc(C(=O)OC(C)C)c2cc(C)c(C)cc21
active: OVCAR-4 ovarian 2.77%
inactive: SR leukemia 84.6% | RPMI-8226 leukemia 85% | OVCAR-8 ovarian 96.8% | OVCAR-5 ovarian 118% | SK-OV-3 ovarian 98.6% | IGROV1 ovarian 106% | OVCAR-3 ovarian 108% | HS 578T breast 96.6% | NCI/ADR-RES ovarian 101%

COc1ccc(N2CCC(=O)NC2=S)cc1
inactive: SR leukemia 116% | RPMI-8226 leukemia 105% | OVCAR-8 ovarian 106% | OVCAR-5 ovarian 102% | OVCAR-4 ovarian 106% | SK-OV-3 ovarian 103% | IGROV1 ovarian 108% | OVCAR-3 ovarian 109% | HS 578T breast 98.7% | NCI/ADR-RES ovarian 98%

COc1ccc(-c2nnc(-c3ccc4c(c3)nc(-c3ccncc3)n4C3CCCCC3)o2)cc1
inactive: SR leukemia 46.6% | RPMI-8226 leukemia 34.1% | OVCAR-8 ovarian 53.5% | OVCAR-5 ovarian 102% | OVCAR-4 ovarian 61.1% | SK-OV-3 ovarian 80.4% | IGROV1 ovarian 73.7% | OVCAR-3 ovarian 67.3% | HS 578T breast 68.6% | NCI/ADR-RES ovarian 56.9%

C=C1CC[C@@H]2[C@](C)(COC(C)=O)[C@H](OC(C)=O)CC[C@@]2(C)[C@@H]1CC(Sc1ccccc1)C1=CCOC1=O (stereo not given in full)
inactive: OVCAR-8 ovarian 11.9% | OVCAR-5 ovarian 39.8% | OVCAR-4 ovarian 100% | SK-OV-3 ovarian 57.7% | IGROV1 ovarian 25.2% | HS 578T breast 54.2% | NCI/ADR-RES ovarian 10.1%
active: SR leukemia 2.9% | RPMI-8226 leukemia -4.72% | OVCAR-3 ovarian -84.2%

CCCCC(=O)c1ccco1
inactive: SR leukemia 98.2% | RPMI-8226 leukemia 85.1% | OVCAR-8 ovarian 98.9% | OVCAR-5 ovarian 84.7% | OVCAR-4 ovarian 97.3% | SK-OV-3 ovarian 89.1% | IGROV1 ovarian 91.1% | OVCAR-3 ovarian 104% | HS 578T breast 95.2% | NCI/ADR-RES ovarian 93.3%

COC(=O)c1c2c(c(C)[n+]([O-])c1C)C(=O)C=C(NCc1ccc(Br)cc1)C2=O
active: SR leukemia 1.3% | RPMI-8226 leukemia -28.3% | OVCAR-8 ovarian 1.05% | OVCAR-5 ovarian -82.8% | OVCAR-4 ovarian -92.8% | SK-OV-3 ovarian -10.7% | IGROV1 ovarian -53.4% | OVCAR-3 ovarian -73.4% | HS 578T breast -7.62% | NCI/ADR-RES ovarian -8.51%

O=C1c2c(c3c4ccccc4[nH]c3c3ccc4ccccc4c23)C(=O)N1CCN1CCCCC1
active: SR leukemia 2.17% | RPMI-8226 leukemia 9.02%
inactive: OVCAR-8 ovarian 25.6% | OVCAR-5 ovarian 74.8% | OVCAR-4 ovarian 64.8% | SK-OV-3 ovarian 53.7% | IGROV1 ovarian 52.8% | OVCAR-3 ovarian 51.1% | HS 578T breast 90.2% | NCI/ADR-RES ovarian 40.9%

S=C1CCSC(=S)N1CCCN1C(=S)CCSC1=S
active: RPMI-8226 leukemia 3.38%
inactive: SR leukemia 21% | OVCAR-8 ovarian 55.3% | OVCAR-5 ovarian 82.8% | OVCAR-4 ovarian 83.7% | SK-OV-3 ovarian 112% | IGROV1 ovarian 85.8% | OVCAR-3 ovarian 34.1% | HS 578T breast 83.2% | NCI/ADR-RES ovarian 80.7%

CN(C)CCCC1(c2ccc(F)cc2)OCc2cc(-c3cccc4[nH]ccc34)ccc21 (stereo not given)
active: SR leukemia -14.9%
inactive: RPMI-8226 leukemia 39.7% | OVCAR-8 ovarian 20.5% | OVCAR-5 ovarian 70.1% | OVCAR-4 ovarian 30.9% | SK-OV-3 ovarian 52.5% | IGROV1 ovarian 20.2% | OVCAR-3 ovarian 31% | HS 578T breast 31.7% | NCI/ADR-RES ovarian 25.9%

Cc1cnc(C(=O)NNc2nc3sc4c(c3c(=O)n2C)C(C)CCC4)cn1 (stereo not given)
inactive: SR leukemia 12.2% | SK-OV-3 ovarian 11.9% | HS 578T breast 34.2%
active: RPMI-8226 leukemia 9.06% | OVCAR-8 ovarian 5.29% | OVCAR-5 ovarian 2.46% | OVCAR-4 ovarian -14.7% | IGROV1 ovarian -18.6% | OVCAR-3 ovarian -2.78% | NCI/ADR-RES ovarian 1.29%

OCCNCCCOc1ccc2ncnc(Nc3ccc(Oc4cccc(C(F)(F)F)c4)c(Cl)c3)c2c1
inactive: OVCAR-8 ovarian 32.1% | OVCAR-5 ovarian 72.8% | SK-OV-3 ovarian 13.7% | HS 578T breast 34.2% | NCI/ADR-RES ovarian 69.1%
active: SR leukemia 5.48% | RPMI-8226 leukemia -12.1% | OVCAR-4 ovarian 5.48% | IGROV1 ovarian -35% | OVCAR-3 ovarian 3.15%

O=C(Nc1ccc(-c2nc(N3CCOCC3)c3cccn3n2)cc1)Nc1cccnc1
active: RPMI-8226 leukemia -12% | OVCAR-8 ovarian 1.49% | OVCAR-4 ovarian -10.7% | SK-OV-3 ovarian -24.2% | IGROV1 ovarian -19.2% | OVCAR-3 ovarian 4.15% | HS 578T breast -32.3% | NCI/ADR-RES ovarian 0.693%
inactive: SR leukemia 11% | OVCAR-5 ovarian 10.1%

Cc1ccc(-c2nc(/C=C3/C(=O)Nc4ccccc43)c3ccccn23)cc1
inactive: SR leukemia 73.4% | RPMI-8226 leukemia 79.3% | OVCAR-8 ovarian 82% | OVCAR-5 ovarian 80.5% | OVCAR-4 ovarian 115% | SK-OV-3 ovarian 92.6% | IGROV1 ovarian 22.9% | OVCAR-3 ovarian 119% | HS 578T breast 85.7% | NCI/ADR-RES ovarian 75.6%

CC(O)c1cnc(/C=C2\SC(=S)N(Cc3ccccc3)C2=O)s1 (stereo not given)
active: RPMI-8226 leukemia 4.74%
inactive: SR leukemia 32% | OVCAR-8 ovarian 52.1% | OVCAR-5 ovarian 90.1% | OVCAR-4 ovarian 101% | SK-OV-3 ovarian 95.7% | IGROV1 ovarian 94% | OVCAR-3 ovarian 53.2% | HS 578T breast 95.3% | NCI/ADR-RES ovarian 92.7%

O=C1/C(=C/c2ccc(Cl)cc2)COc2ccc(O)c(O)c21
inactive: SR leukemia 15% | OVCAR-4 ovarian 27.6% | SK-OV-3 ovarian 65.7% | HS 578T breast 20.4%
active: RPMI-8226 leukemia 1.87% | OVCAR-8 ovarian 4.8% | OVCAR-5 ovarian -22.9% | IGROV1 ovarian -38% | OVCAR-3 ovarian -27.2% | NCI/ADR-RES ovarian 3.66%

COc1cc(/C=C/C(=O)c2cccc(Nc3nc(Nc4ccccc4)nc(Nc4ccccc4)n3)c2)cc(OC)c1OC
inactive: SR leukemia 22.4% | OVCAR-8 ovarian 27.2% | OVCAR-5 ovarian 78.8% | OVCAR-4 ovarian 67.4% | SK-OV-3 ovarian 90.3% | IGROV1 ovarian 37.3% | OVCAR-3 ovarian 44.9% | HS 578T breast 50.3% | NCI/ADR-RES ovarian 40.6%
active: RPMI-8226 leukemia -63.1%

Cc1ccc(Cc2cnc(NC(=O)c3cc(Br)cs3)s2)cc1
inactive: SR leukemia 18.2% | RPMI-8226 leukemia 53.2% | OVCAR-8 ovarian 82.7% | OVCAR-5 ovarian 94.2% | OVCAR-4 ovarian 77.3% | SK-OV-3 ovarian 64.9% | IGROV1 ovarian 49.6% | OVCAR-3 ovarian 61.9% | HS 578T breast 73.2% | NCI/ADR-RES ovarian 33.5%

COc1ccccc1Nc1nc2c(s1)C1=CC[C@H]3[C@@H]4CC[C@H]([C@H](C)CCCC(C)C)[C@@]4(C)CC[C@@H]3[C@@]1(C)CC2
inactive: SR leukemia 108% | RPMI-8226 leukemia 111% | OVCAR-8 ovarian 103% | OVCAR-5 ovarian 106% | OVCAR-4 ovarian 99.8% | SK-OV-3 ovarian 101% | IGROV1 ovarian 99.2% | OVCAR-3 ovarian 103% | HS 578T breast 105% | NCI/ADR-RES ovarian 96.1%

Cc1ccc(S(=O)(=O)N2CCCC2CO)cc1 (stereo not given)
inactive: SR leukemia 112% | RPMI-8226 leukemia 62.6% | OVCAR-8 ovarian 103% | OVCAR-5 ovarian 85.7% | OVCAR-4 ovarian 93.5% | SK-OV-3 ovarian 102% | IGROV1 ovarian 90.6% | OVCAR-3 ovarian 104% | HS 578T breast 79.5% | NCI/ADR-RES ovarian 56.7%

C=C(C)[C@@H]1CC[C@]2(C(=O)NCC#CCN3CCN(C)CC3)CC[C@]3(C)[C@H](CC[C@@H]4[C@@](C)(CCC#N)[C@H](C(=C)C)CC[C@]43C)[C@@H]12
inactive: RPMI-8226 leukemia 33.6% | OVCAR-8 ovarian 70.7% | OVCAR-5 ovarian 64.5% | OVCAR-4 ovarian 52.8% | SK-OV-3 ovarian 72.6% | IGROV1 ovarian 43.5% | OVCAR-3 ovarian 54.2% | HS 578T breast 65.5% | NCI/ADR-RES ovarian 55.8%
active: SR leukemia -12.1%

O=C1CC(N2C(=O)/C(=C/C(Cl)=C\c3ccc([N+](=O)[O-])cc3)SC2=S)C(=O)N1c1ccc(Cl)cc1 (stereo not given)
active: SR leukemia 4.86% | RPMI-8226 leukemia -1.96% | OVCAR-4 ovarian 9.19% | OVCAR-3 ovarian -35.4% | NCI/ADR-RES ovarian 8.17%
inactive: OVCAR-8 ovarian 15.7% | OVCAR-5 ovarian 40.6% | SK-OV-3 ovarian 99.2% | IGROV1 ovarian 10.2% | HS 578T breast 21.7%

CC[C@@H](C(=O)[C@@H](C)[C@@H](O)[C@H](C)[C@@H]1O[C@@H]([C@@H](CC)C(=O)NCCc2ccc(F)cc2)CC[C@@H]1C)C1O[C@]2(C=CC(=O)[C@]3(CC[C@@](C)([C@H]4CC[C@](O)(CC)[C@H](C)O4)O3)O2)[C@H](C)C[C@@H]1C (stereo not given in full)
active: RPMI-8226 leukemia 7.59% | OVCAR-4 ovarian -2.57%
inactive: SR leukemia 41.9% | OVCAR-8 ovarian 32.2% | OVCAR-5 ovarian 67.7% | SK-OV-3 ovarian 44.7% | IGROV1 ovarian 26.3% | OVCAR-3 ovarian 10.5% | HS 578T breast 48.1% | NCI/ADR-RES ovarian 29.6%

O=C(/C=C/c1ccc(Cl)cc1)c1cccc(Nc2nc(Nc3ccccc3)nc(Nc3ccccc3)n2)c1
inactive: SR leukemia 60.5% | OVCAR-8 ovarian 94.9% | OVCAR-5 ovarian 92.9% | OVCAR-4 ovarian 83.6% | SK-OV-3 ovarian 108% | IGROV1 ovarian 13.5% | OVCAR-3 ovarian 84.7% | HS 578T breast 92.7% | NCI/ADR-RES ovarian 91.9%
active: RPMI-8226 leukemia -43.9%
